In PubChem BioAssay:
Where “and” joins values, the source holds several entries; their conditions need not be identical. Equal values may be shown once. Records with an inconclusive call do not appear. Calls of active or inactive are those of the source.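 How the source made its calls, unless noted: active means normalized viability below 100% at a tested concentration; inactive means the rest.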

Key:
[1] = viability loss in pontine glioma line – cell-based, SU-DIPG-XXV, MIPE5.0, CellTiter-Glo, qHTS, dose response (AID 1347065; cut-off not given, nearly all actives have AC50 up to about 26 µM;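 further: cells exposed to compound for 48 hours before ATP readout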); settings: CellTiter-Glo ATP luminescence
[2] = SU-DIPG-VI glioma cell viability, MIPE4.0 library, CellTiter-Glo luminescence, qHTS (AID 1347066; cut-off not given, nearly all actives have AC50 up to about 30 µM;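 further: cells exposed to compound for 48 hours before readout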); settings: CellTiter-Glo ATP luminescence
[3] = JHH-DIPG-1 glioma cell viability, MIPE5.0 library, CellTiter-Glo luminescence, qHTS (AID 1347067; cut-off not given, nearly all actives have AC50 up to about 26 µM;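 further: cells exposed to compound for 48 hours before readout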); settings: JHH-DIPG-1 glioma viability, CellTiter-Glo ATP luminescence
[4] = SU-DIPG-XXV glioma cell viability, MIPE5.0 library, qHTS (AID 1347068; cut-off not given, nearly all actives have IC50 up to about 30 µM)
[5] = modifiers of HSF1 nuclear foci, imaging, Selleck Cancer Library (AID 1347162; in the data active means plate-normalised HSF1 focus index below about 0.46); settings: human cells, at 10 µM; SSMD: measured here: HSF1 foci SSMD mean; cell count: measured here: cell number; plate-normalised HSF1 focus index: stronger effect = lower value
[6] = phospholipid biosynthesis inhibitors in animal cells, primary screen, cell-based, LOPAC library, screen 4 (AID 1347384; call rule not given here); settings: phospholipid biosynthesis inhibition screen, at 10 µM
[7] = ovarian cancer cell viability with rucaparib, profiling panel, oncology-focused library, rucaparib conditional (AID 1508598); settings: patient-derived ovarian cancer cells, CellTiter-Glo viability, 144 h, stronger effect = lower value
[8] = molecular target: NAD(+) hydrolase SARM1 (Homo sapiens) (UniProt Q6SZW1); assay: SARM1 TIR NADase inhibitors, cell lysate, NAD-Glo luminescence (AID 1508614;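 active means compound whose remaining NAD level is above about 45 nM, limit read from the data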); settings: SAM-TIR HEK293T lysate NADase, at 1 µM, stronger effect = higher value
Chain of NAD(+) hydrolase SARM1 (Homo sapiens) (Q6SZW1 whole entry, looked up, the tested form may be a part): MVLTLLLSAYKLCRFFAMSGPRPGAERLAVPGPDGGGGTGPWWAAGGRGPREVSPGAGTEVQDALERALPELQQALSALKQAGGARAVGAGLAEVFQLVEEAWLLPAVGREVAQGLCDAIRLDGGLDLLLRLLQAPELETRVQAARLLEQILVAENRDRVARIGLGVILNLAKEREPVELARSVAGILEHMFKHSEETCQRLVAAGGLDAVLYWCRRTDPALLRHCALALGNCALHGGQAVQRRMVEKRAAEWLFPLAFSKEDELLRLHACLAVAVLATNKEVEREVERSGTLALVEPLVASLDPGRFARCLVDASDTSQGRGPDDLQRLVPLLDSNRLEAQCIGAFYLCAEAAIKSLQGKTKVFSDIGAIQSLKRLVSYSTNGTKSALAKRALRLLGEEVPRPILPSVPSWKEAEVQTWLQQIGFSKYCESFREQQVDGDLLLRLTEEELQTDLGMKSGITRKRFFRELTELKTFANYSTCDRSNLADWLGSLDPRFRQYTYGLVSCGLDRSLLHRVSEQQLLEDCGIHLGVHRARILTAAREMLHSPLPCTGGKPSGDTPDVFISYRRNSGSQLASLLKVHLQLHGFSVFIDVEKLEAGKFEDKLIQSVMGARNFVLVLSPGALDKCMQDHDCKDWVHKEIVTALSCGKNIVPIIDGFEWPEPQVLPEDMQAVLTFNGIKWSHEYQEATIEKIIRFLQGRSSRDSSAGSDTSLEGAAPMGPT

[9] = molecular target: Mitogen-activated protein kinase 7 (Homo sapiens) (UniProt Q13164); assay: ERK5 transactivation activators in reporter cells, primary screen, cell-based, HTS (AID 1508626;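 active means luciferase signal above three times the same-plate solvent-only control wells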;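 further: luciferase driven by Gal4-ERK5 fusion binding five Gal4 sites before minimal TATA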); settings: HeLa Gal4-ERK5 transactivation, 18 h, at 5 µM, stronger effect = higher value
Chain of Mitogen-activated protein kinase 7 (Homo sapiens) (Q13164 whole entry, looked up, the tested form may be a part): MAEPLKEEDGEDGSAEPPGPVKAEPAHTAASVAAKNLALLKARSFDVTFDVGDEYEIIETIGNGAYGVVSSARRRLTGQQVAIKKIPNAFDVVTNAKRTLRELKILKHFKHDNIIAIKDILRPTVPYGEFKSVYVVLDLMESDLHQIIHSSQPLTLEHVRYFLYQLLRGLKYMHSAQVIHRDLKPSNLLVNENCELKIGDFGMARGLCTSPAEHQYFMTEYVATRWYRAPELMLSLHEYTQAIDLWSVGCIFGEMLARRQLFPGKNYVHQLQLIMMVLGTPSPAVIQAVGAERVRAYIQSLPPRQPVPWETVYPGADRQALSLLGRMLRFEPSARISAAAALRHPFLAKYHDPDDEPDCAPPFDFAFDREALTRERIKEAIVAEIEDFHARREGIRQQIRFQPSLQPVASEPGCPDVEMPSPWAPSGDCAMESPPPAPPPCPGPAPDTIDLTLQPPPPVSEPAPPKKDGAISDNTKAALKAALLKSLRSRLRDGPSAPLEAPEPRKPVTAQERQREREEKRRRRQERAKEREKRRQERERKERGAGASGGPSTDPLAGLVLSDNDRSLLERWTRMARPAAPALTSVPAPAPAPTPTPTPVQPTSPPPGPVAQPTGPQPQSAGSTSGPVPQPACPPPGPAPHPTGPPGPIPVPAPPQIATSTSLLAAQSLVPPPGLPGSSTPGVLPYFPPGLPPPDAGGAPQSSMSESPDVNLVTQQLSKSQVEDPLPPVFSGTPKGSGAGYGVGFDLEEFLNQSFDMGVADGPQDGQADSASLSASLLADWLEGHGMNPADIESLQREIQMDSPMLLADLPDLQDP

[10] = viability rescue of complex I mutant cybrids, primary screen, cell-based, galactose medium, ATP luminescence (AID 1645843;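 active means z-score of at least 1.8 in each of two replicates, scored against plate mean and spread of sample wells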;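 further: positive z means more ATP and so rescue of galactose-driven cybrid death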); settings: complex I mutant cybrid cells, 72 h, stronger effect = higher value

COc1ccccc1OCC(O)CN1CCN(CC(=O)Nc2c(C)cccc2C)CC1 (stereo not drawn)
inactive: outcome [1] | outcome [2] | outcome [3] | outcome [4] | plate-normalised HSF1 focus index [5] 1.14 | outcome [6] | viability ([7]; at 0.000305 µM, OCI-C5x cells, with rucaparib 10 µM, 100% = cells with rucaparib alone) 108% | viability ([7]; at 0.000305 µM, OCI-C5x cells, without rucaparib) 113% | viability ([7]; at 0.000305 µM, OCI-P5x cells, with rucaparib 20 µM, 100% = cells with rucaparib alone) 102% | viability ([7]; at 0.000305 µM, OCI-P5x cells, without rucaparib) 108% | viability ([7]; at 0.00122 µM, OCI-C5x cells, with rucaparib 10 µM, 100% = cells with rucaparib alone) 114% | viability ([7]; at 0.00122 µM, OCI-C5x cells, without rucaparib) 124% | viability ([7]; at 0.00122 µM, OCI-P5x cells, without rucaparib) 106% | viability ([7]; at 0.00488 µM, OCI-C5x cells, with rucaparib 10 µM, 100% = cells with rucaparib alone) 115% | viability ([7]; at 0.00488 µM, OCI-C5x cells, without rucaparib) 113% | viability ([7]; at 0.00488 µM, OCI-P5x cells, without rucaparib) 109% | viability ([7]; at 0.0195 µM, OCI-C5x cells, with rucaparib 10 µM, 100% = cells with rucaparib alone) 106% | viability ([7]; at 0.0195 µM, OCI-C5x cells, without rucaparib) 107% | viability ([7]; at 0.0195 µM, OCI-P5x cells, without rucaparib) 108% | viability ([7]; at 0.0781 µM, OCI-C5x cells, with rucaparib 10 µM, 100% = cells with rucaparib alone) 108% | viability ([7]; at 0.0781 µM, OCI-C5x cells, without rucaparib) 114% | viability ([7]; at 0.0781 µM, OCI-P5x cells, with rucaparib 20 µM, 100% = cells with rucaparib alone) 101% | viability ([7]; at 0.0781 µM, OCI-P5x cells, without rucaparib) 106% | viability ([7]; at 0.313 µM, OCI-C5x cells, with rucaparib 10 µM, 100% = cells with rucaparib alone) 110% | viability ([7]; at 0.313 µM, OCI-C5x cells, without rucaparib) 118% | viability ([7]; at 0.313 µM, OCI-P5x cells, without rucaparib) 107% | viability ([7]; at 1.25 µM, OCI-C5x cells, with rucaparib 10 µM, 100% = cells with rucaparib alone) 102% | viability ([7]; at 1.25 µM, OCI-C5x cells, without rucaparib) 121% | viability ([7]; at 1.25 µM, OCI-P5x cells, with rucaparib 20 µM, 100% = cells with rucaparib alone) 104% | remaining NAD [8] 10 nM | luciferase signal [9] 56 AU | z-score [10] -0.345 and -0.115 and 0.005
7450: cell count [5]
active: viability ([7]; at 0.00122 µM, OCI-P5x cells, with rucaparib 20 µM, 100% = cells with rucaparib alone) 96% | viability ([7]; at 0.00488 µM, OCI-P5x cells, with rucaparib 20 µM, 100% = cells with rucaparib alone) 93.5% | viability ([7]; at 0.0195 µM, OCI-P5x cells, with rucaparib 20 µM, 100% = cells with rucaparib alone) 94.5% | viability ([7]; at 0.313 µM, OCI-P5x cells, with rucaparib 20 µM, 100% = cells with rucaparib alone) 94.5% | viability ([7]; at 1.25 µM, OCI-P5x cells, without rucaparib) 92.6% | viability ([7]; at 5 µM, OCI-C5x cells, with rucaparib 10 µM, 100% = cells with rucaparib alone) 67.5% | viability ([7]; at 5 µM, OCI-C5x cells, without rucaparib) 39.4% | viability ([7]; at 5 µM, OCI-P5x cells, with rucaparib 20 µM, 100% = cells with rucaparib alone) 49.6% | viability ([7]; at 5 µM, OCI-P5x cells, without rucaparib) 23.6%
2.29: SSMD [5]
